From PubChem BioAssay AID2284187 (EPA ToxCast) come the findings set out here.

Results filed as inconclusive are left out. Activity calls are given as the source filed them. The calls were made as follows: active = hit-call score of the fitted dose curve at least 0.9, where 1 is the maximum; inconclusive = response in the unintended direction; inactive = score below 0.9.

The AC50 is the midpoint of the concentration-response curve, whichever way the signal moves.

Chain of rat GHB Receptor Antagonism, Tspan17 (gene 306771) (Q4V8E0 whole entry, looked up): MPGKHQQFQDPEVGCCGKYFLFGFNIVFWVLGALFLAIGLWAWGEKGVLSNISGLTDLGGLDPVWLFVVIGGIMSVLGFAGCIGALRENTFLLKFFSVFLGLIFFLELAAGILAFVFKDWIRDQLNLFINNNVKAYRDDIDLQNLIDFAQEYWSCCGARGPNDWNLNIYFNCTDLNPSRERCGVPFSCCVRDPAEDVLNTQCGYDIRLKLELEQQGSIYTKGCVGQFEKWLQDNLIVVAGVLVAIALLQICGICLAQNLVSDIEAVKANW

The experiment concerns the target rat GHB Receptor Antagonism, Tspan17 (gene 306771) (UniProt Q4V8E0). Nature of the experiment: ERF_FR_GPCR_rGHB: Eurofins (ERF) G Protein-Coupled Receptor (GPCR) Radioligand Binding LeadHunter Assay for rat GHB Receptor Antagonism. On the procedure: ERF_FR_GPCR_rGHB is a biochemical, single-readout assay that uses extracted gene-proteins in a cell-free assay. Measurements were taken 2 hour after chemical dosing in a 96-well plate. See GHB Rat Binding (Antagonist Radioligand) Assay, Cerep.ERF_FR_GPCR_rGHB is an assay component calculated from the ERF_FR_GPCR_rGHB assay. It is designed to measure radioligand binding using a type of binding reporter as detected by scintillation counting with radiometry technology.Data from the assay component ERF_FR_GPCR_rGHB was analyzed at the assay endpoint, ERF_FR_GPCR_rGHB, in the positive analysis fitting direction relative to DMSO as the negative control and baseline of activity. Using a type of binding reporter, loss-of-signal activity can be used to understand changes in binding as they relate to gene TSPAN17. To generalize the intended target to other relatable targets, this assay endpoint is annotated to the gpcr intended target family, where the subfamily is ghb .
Brain cortex of Wistar derived rats weighing 175 +/- 25 g are used to prepare GHB receptors in potassium buffer pH 6.0. A 1 mg aliquot is incubated with 20 nM [3H] NCS382 for 120 minutes at 4 C. Non-specific binding is estimated in the presence of 1 mM NCS382. Membranes are filtered and washed, the filters are then counted to determine [3H] NCS382 specifically bound. […]
As to `COc1cc(/C=C/C(=O)CC(=O)/C=C/c2ccc(O)c(OC)c2)ccc1O`, the AC50 was 1590 nM (active).

Consider `O=C(/C=C/c1ccc(O)cc1)CC(=O)/C=C/c1ccc(O)cc1`, for which the AC50 is 1670 nM (active).
